According to PubChem BioAssay (NCATS):
Inconclusive results are not listed. Entries that show only a call come without a potency. Activity calls are given as the source filed them. The call rests on the fitted dose curve; in most records, active means well fitted curve in the direction sought with a large enough effect; inconclusive means small, poorly fitted or top-dose-only effect, or another doubt; inactive means no such curve, though single readings can be large; an effect the other way counts as inactive or inconclusive.

Experiments:
[1] = qHTS for Inhibitors of the Aldehyde Dehydrogenase Family (ALDH1A2, ALDH1A3, ALDH2, ALDH3A1) (AID 2061307); further: nearly all actives have a fitted effect of over 50% in size; on potency: test system not described further here; potency means the concentration at half of the fitted maximal effect
[2] = target: Aldehyde dehydrogenase, mitochondrial (Homo sapiens) (UniProt P05091); experiment: qHTS for Inhibitors of the Aldehyde Dehydrogenase Family (ALDH2) Primary screen (AID 2061308); further: nearly all actives have a fitted effect of over 55% in size
[3] = target: Retinaldehyde dehydrogenase 3 (Homo sapiens) (UniProt P47895); experiment: qHTS for Inhibitors of the Aldehyde Dehydrogenase Family (ALDH1A3) Primary screen (AID 2061315)
[4] = target: Aldehyde dehydrogenase 1A1 (Homo sapiens) (UniProt P00352); experiment: qHTS for Inhibitors of the Aldehyde Dehydrogenase Family (ALDH1A1) Confirmatory screens (AID 2061316); further: nearly all actives have a fitted effect of over 65% in size; further: potency means the concentration at half of the fitted maximal effect
[5] = target: Retinaldehyde dehydrogenase 3 (Homo sapiens) (UniProt P47895); experiment: qHTS for Inhibitors of the Aldehyde Dehydrogenase Family (ALDH1A3) Confirmatory screens (AID 2061311); further: nearly all actives have a fitted effect of over 60% in size; further: potency means the concentration at half of the fitted maximal effect
[6] = target: Retinal dehydrogenase 2 (Homo sapiens) (UniProt O94788); experiment: qHTS for Inhibitors of the Aldehyde Dehydrogenase Family (ALDH1A2) Confirmation screens (AID 2061314); further: nearly all actives have a fitted effect of over 65% in size; further: potency means the concentration at half of the fitted maximal effect

Row | SMILES | Potency [1] | Potency [2] | Potency [3] | Potency [4] | Potency [5] | Potency [6]
1 | Cc1[nH]c2ccccc2c1C1=C(NCCc2ccc(F)cc2)C(=O)N(C)C1=O | 0.896 µM (active) | inactive | inactive | – | – | –
2 | OCc1ccc(-c2ccc3ncnc(NCCc4cnc[nH]4)c3c2)o1 | inactive | inactive | inactive | 10.1 µM (active) | – | –
3 | O=C(OCC#CCSc1nnc(-c2cccc3ccccc23)o1)c1ccc(Br)cc1 | inactive | inactive | inactive | inactive | – | –
4 | COc1ccc(-n2c(C)c(C(C)=O)c3cc(OC(=O)COc4ccccc4)ccc32)cc1 | inactive | – | – | inactive | inactive | inactive
5 | CC(=O)N1CCN(c2ccc(NCc3ccc(Br)o3)cc2)CC1 | 10.1 µM (active) | – | – | 10.1 µM (active) | 17.9 µM (active) | 12.7 µM (active)
6 | N#Cc1ccc(-c2ccc(CNc3ccc(N4CCOCC4)cc3)cn2)cc1 | 6.34 µM (active) | – | – | 4.49 µM (active) | 12.7 µM (active) | inactive
7 | Cc1cccc(C(=O)NCc2nnc3cc(-c4nc(C)no4)ccn23)c1 | inactive | – | – | inactive | inactive | inactive
8 | Cc1ccc2nc3sc(C(=O)NC4CCC(O)CC4)cc3cc2c1 (configuration not stated) | 6.34 µM (active) | – | inactive | 12.7 µM (active) | 20.1 µM (active) | –
9 | Cc1ccc(C(=O)NCC(c2ccc3c(c2)OCO3)N2CCN(c3ccc(F)cc3)CC2)cc1 (configuration not stated) | inactive | – | – | inactive | inactive | inactive
10 | O=C1Cc2cc(S(=O)(=O)N3CCN(c4ccc(Cl)cc4)CC3)ccc2N1 | inactive | – | inactive | – | inactive | –
11 | O=C(Nc1ncc(Cc2ccc(C(F)(F)F)cc2)s1)c1ccc(-c2ccccc2[N+](=O)[O-])o1 | 12.7 µM (active) | – | – | 6.34 µM (active) | 11.3 µM (active) | 25.2 µM (active)
